Assay outcomes from PubChem.
RE007 growth inh: less growth of the S. pombe RE007 Vpr strain | S. pombe RE007 Vpr strain, BacTiter-Glo ATP luminescence, 24 h | Potency, µM (highest dose often 92.2 µM), hits mostly inhibitors | hit rate 0.21% among 360,000 | AID 651644; active means well fitted falling curve with a large enough effect; inconclusive means small, poorly fitted or top-dose-only effect; inactive means no such curve, though single readings can be large or run the other way; further: nearly all actives have a fitted effect of over 50% in size
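Fission yeast strain RE007, carrying one chromosomally integrated HIV-1 vpr copy, was seeded at OD 0.01 in PMG+AL medium with 23 nL pinned compound. After 24 h at 30 °C and 99% humidity, viability was read by BacTiter-Glo luminescence.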
Shiga inhibitor: Shiga toxin inhibition; Vero cells, Shiga toxin protein synthesis inhibition reporter; inhibition, % at 38.7 µM; hit rate 9.2% among 290,000; AID 2315; in the data active means inhibition mostly above about 28%, no sharp cut-off; inactive means mostly below about 43%
LmPK inhibitor: LmPK (Leishmania mexicana) enzyme inhibition; Q27686; purified LmPK, Kinase-Glo ATP luminescence, 1 h; Potency, µM (titrated, usually from 57.5 µM), most hits filed as inhibitors; hit rate 0.37% among 290,000
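Screened at intermediate enzyme activity to detect both inhibitors and activators: LmPK at 0.1 nM, with a 0.5 nM enzyme column as activation reference. PEP 0.5 mM, ADP 0.1 mM; ATP detected by luminescence after 1 h.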
Tb PYK inh: inhibitors of Trypanosoma brucei pyruvate kinase. Q57TT1. TbPYK enzyme, Kinase-Glo Plus ATP luminescence, 45 min. Potency, µM (series often up to 76.8 µM), usual class: inhibitors. hit rate 0.12% among 410,000. AID 624173; further: nearly all actives have a fitted effect of over 50% in size
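Quantitative HTS: titrated library compounds versus trypanosomal pyruvate kinase in TEA buffer (pH 7.2) containing KCl, MgCl2, BSA and Tween-20. Reactions were initiated with ADP, 130 uM final. Kinase-Glo Plus luminescence was read after 45 min at RT.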
Giardia FBPA inh: Giardia lamblia aldolase inhibition. purified Giardia FBPA. Potency, µM (doses to about 59.6 µM), actives largely listed as inhibitors. hit rate 0.71% among 290,000. AID 2451; further: nearly all actives have a fitted effect of over 55% in size
Target sequence (A8B2U2 whole entry, looked up): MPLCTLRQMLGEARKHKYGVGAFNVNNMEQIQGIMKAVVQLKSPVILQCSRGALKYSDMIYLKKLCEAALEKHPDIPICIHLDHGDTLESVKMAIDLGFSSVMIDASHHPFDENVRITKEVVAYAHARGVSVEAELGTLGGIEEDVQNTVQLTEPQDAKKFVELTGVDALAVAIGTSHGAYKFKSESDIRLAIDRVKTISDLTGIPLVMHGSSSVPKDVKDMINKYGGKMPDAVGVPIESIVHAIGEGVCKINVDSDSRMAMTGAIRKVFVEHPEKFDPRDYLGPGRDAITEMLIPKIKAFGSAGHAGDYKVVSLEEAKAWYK
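40 nM FBPA preincubated 10 min at RT with compound (up to 57.5 uM final), then substrate plus GAPDH/TPI/NAD/arsenate coupling and diaphorase/resazurin added. Fluorescence read after 20 min at RT, 525/598 nm.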
CHX counter: counter-screen hit for Shiga toxin inhibitors, cycloheximide; max response, %; cell reporter, cycloheximide protein synthesis inhibition counterscreen; hit rate 12% among 300,000; in the data active means max response mostly above about 13%, no sharp cut-off; inactive means mostly below about 14%; further: read at 38.3 µM for the half of the compounds with a filed dose
Hits are given with their value; n = inactive; u = inconclusive; x = no result shown; + = active, no number; [ ] = another dose, or the depositor's remark. This excerpt belongs to a sample that is enriched for hits. Unless noted, the call rests on the fitted dose curve; in most records, active means well fitted curve in the direction sought with a large enough effect; inconclusive means small, poorly fitted or top-dose-only effect, or another doubt; inactive means no such curve, though single readings can be large; an effect the other way counts as inactive or inconclusive.

SMILES	RE007 growth inh	Shiga inhibitor	LmPK inhibitor	Tb PYK inh	Giardia FBPA inh	CHX counter
O=C1NC(=O)[C@@H]2C3c4ccccc4C=CN3[C@H](C(=O)c3cccs3)[C@H]12 (stereo partly drawn)	x	n	n	x	u	31
COc1ccccc1N1CCN(C[C@@H](C(=O)NC(C)(C)C)c2ccccc2)CC1	x	x	x	x	n	x
CN(C(=O)COc1ccccc1C(=O)NCCc1ccccc1)c1ccccc1	n	70.5	n	n	n	30.4
O=C(CS(=O)(=O)c1ccccc1)Nc1nc(-c2ccccc2)cs1	n	n	n	n	n	n
O=C(Nc1cccc2cccnc12)c1ccccc1	x	43.3	x	x	x	24.8
CCN(CC)c1ccc2c(Cl)c(Br)c(=O)oc2c1	n	n	n	n	n	n
C=CCOc1cccc(CNc2cccc(C(=O)O)c2)c1	n	103.7	n	n	u	29.4
C=C(C)Cn1c(SCC(=O)Nc2ccccc2C)nc2sc3c(c2c1=O)CCCC3	x	x	x	n	x	x
Cc1cccc(NC(=O)Nc2ccc(F)cc2)n1	n	63	n	n	n	n
CC(=O)Nc1ccc(SCC(CC(C)C)N2CCN(C)CCC2=O)cc1 (stereo not drawn)	x	n	x	x	n	n
COc1ccccc1NC(=O)NNC(=O)c1cc2ccccc2cc1O	n	101	n	n	n	26
COc1cccc(Nc2nc(-c3sc(C)nc3C)cs2)c1	n	62	n	n	n	42
COc1ccc(/C=N/Nc2nncc3ccccc23)c(OC)c1	n	106	n	n	n	51
CS(=O)c1ccccc1COC(=O)Nc1cccc(Cl)c1 (stereo not drawn)	n	n	n	n	n	n
CC(=O)Nc1nc(COc2ccccc2)cs1	n	64	n	n	n	44
CCc1nc2ccccc2n1Cc1ccc(OC)c(OC)c1	n	n	n	n	n	n
COc1ccc(C)cc1NC(=O)c1cnc2scc(C)n2c1=O	n	n	n	n	n	n
COc1ccc(/C=N/NC(=O)c2ccccc2O)cc1Cn1cc([N+](=O)[O-])cn1	n	n	n	n	n	24
Cc1nc(N)sc1N=Nc1ccc(Br)cc1	n	127	n	n	n	65
Cc1ccc2nc(-c3cccc(S(=O)(=O)N4CCCC4)c3)cn2c1	n	n	n	n	n	17
Cc1c(Cl)cccc1NC(=O)c1cccc(OC(F)F)c1	u	94	n	n	n	37
CN1CCN(C(=S)c2ccc(-c3cccc(Cl)c3Cl)o2)CC1	n	+	n	n	n	39.9
CCOC(=O)C1CCCN(C(=O)c2cc3cc(F)ccc3[nH]2)C1 (stereo not drawn)	n	n	n	n	n	n
O=C1c2ccc3c4c(ccc(c24)C(=O)N1CCCCO)C(=O)N(CCCCO)C3=O	n	72.1	n	n	u	34.2
CCC(=O)Nc1ccc(NC(=O)c2ccccc2Cl)nc1	n	n	n	n	n	21
SMILES	RE007 growth inh	Shiga inhibitor	LmPK inhibitor	Tb PYK inh	Giardia FBPA inh	CHX counter
COCCN(CCOC)S(=O)(=O)c1ccc(C(=O)Nc2sc3c(c2C(N)=O)CCCCC3)cc1	n	63.5	n	n	n	32.7
Cc1ccc(-c2ccc(=O)n(CC(=O)NCCc3ccc(Cl)cc3)n2)cc1	x	x	x	n	x	x
CSc1ccc(-c2nnn(Cc3ccc(Br)cc3)n2)cc1	n	n	n	n	n	36
COc1ccccc1NC(=S)N/N=C/c1cccc(C)c1	n	n	n	n	n	23
CC(NS(=O)(=O)c1ccc2c(c1)CCN2C(=O)CCCC(=O)O)c1ccccc1 (stereo not drawn)	x	x	x	n	x	x
Cc1nc(N)sc1-c1csc(Nc2ncccn2)n1	n	42	n	n	n	44
Cc1nc2ccn(Cc3ccco3)c(=O)c2cc1C(=O)NCc1ccccc1F	x	x	x	n	x	x
C/C(=N\NC(=O)C1CCCC1)c1ccc(C(C)C)cc1	n	51.7	n	n	x	23.6
COC(=O)N/N=C\c1ccccc1OC/C=C/c1ccccc1	n	n	n	n	n	32
COc1ccccc1CNC(=O)CCCn1c(=O)c2ccccc2n(CC(=O)Nc2c(C)cc(C)cc2C)c1=O	x	x	x	n	x	x
CCc1ccccc1NC(=O)COC(=O)c1cn(CC)c2nc(C)ccc2c1=O	x	x	x	n	x	x
CCOc1ccc(NC(=O)CN2C(=O)C(c3ccccc3)=NC23CCCCCC3)cc1	x	x	x	n	x	x
Cc1cc(Nc2ccc(Br)cc2)nc(-c2ccccc2O)n1	n	n	n	n	n	n
Oc1ccc(/C=N/Nc2ccc(C(F)(F)F)cn2)cc1	n	124	n	n	n	37
CN(C)c1ccc(NC(=O)Cc2ccccc2)c2ccccc12	n	n	n	n	n	15
Cc1cc2nc(N3CCN(C(=O)c4ccco4)CC3)sc2cc1C	n	x	x	n	x	x
Cc1ccc2c(c1)COc1c3ccc(C(=O)NCC4CC4)cc3nn1-2	n	54	n	n	n	30
COc1ccccc1-c1cc(-c2cc(Cl)ccc2O)n[nH]1	n	n	n	n	n	17
CCOC(=O)CSc1nc2ccccc2c(=O)[nH]1	n	n	n	n	n	n
N#Cc1nc(/C=C/c2ccc(F)cc2)oc1N1CCCCC1	x	x	x	n	x	x
CCOC(=O)Cc1csc(NC(=O)COc2ccccc2OC)n1	n	n	n	n	n	n
O=C(COc1ncnc2ccccc12)c1ccc(Cl)cc1	n	79.4	n	n	n	26.1
CN(C(=O)c1ccc2nc(N)sc2c1)c1ccccc1	n	n	n	n	n	n
CC1CN(Cc2ccc(Cl)cc2Cl)CC(C)O1 (stereo not drawn)	n	46.2	n	n	u	n
CCn1nnnc1SCC(=O)Nc1nc(C)c(C)s1	n	44	n	n	n	29
SMILES	RE007 growth inh	Shiga inhibitor	LmPK inhibitor	Tb PYK inh	Giardia FBPA inh	CHX counter
COc1ccc(NC(=O)c2cc(OCCCN(C)C)nn2Cc2ccccc2)cc1	x	n	x	x	n	n
O=C(/C=N/NC(=O)c1ccccc1Br)c1ccccc1	n	81	n	n	u	46
CC(O)CCCCCCC/C=C/C=C/C(N)=O (stereo not drawn)	x	x	x	x	n[12.9 µM]	x
Cc1ccc(NC(=O)CNS(=O)(=O)c2cccs2)cc1F	n	79.0	n	n	n	80.0
O=C(CSc1nc2ccccc2c(=O)n1Cc1ccccc1)NCc1ccco1	n	n	n	n	n	n
Cc1nc2cnc(N3CCNCC3)nc2n(C2CC2)c1=O	x	x	x	n	n	x
CCOC(=O)c1nn(-c2ccccc2)cc1O	n	55	n	n	n	23
COc1ccc(C2c3c(n(C)c4ccccc34)C(=O)N2CC(=O)Nc2cccc(Cl)c2C)cc1 (stereo not drawn)	x	x	x	n[15.4 µM]	x	x
C=C1CCN(C(C(=O)O)C(C)C)S(=O)(=O)c2ccccc21 (stereo not drawn)	x	n	x	x	n	n
